DRD3 agonist – activates the human D3 dopamine receptor; 410,000 tested, 0.58% active; max activation, %; P35462; AID 652048; D3R DiscoveRx beta-arrestin cells, luminescence, 90 min; in the data active = max activation above about 30%; note: 0% is about no effect
Target sequence (P35462 whole entry, looked up): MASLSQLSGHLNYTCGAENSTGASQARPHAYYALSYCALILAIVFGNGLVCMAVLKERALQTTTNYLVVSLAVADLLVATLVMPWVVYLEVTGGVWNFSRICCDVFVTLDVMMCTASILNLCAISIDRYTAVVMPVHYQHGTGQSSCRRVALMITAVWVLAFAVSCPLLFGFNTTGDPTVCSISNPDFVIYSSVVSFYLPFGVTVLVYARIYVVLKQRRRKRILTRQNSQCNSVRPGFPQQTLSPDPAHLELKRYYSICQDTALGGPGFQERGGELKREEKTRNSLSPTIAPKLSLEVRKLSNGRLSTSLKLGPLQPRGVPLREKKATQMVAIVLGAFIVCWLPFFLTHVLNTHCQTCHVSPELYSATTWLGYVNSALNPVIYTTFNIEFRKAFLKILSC
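Agonist-mode cell screen: cells plated at 1500/well and incubated overnight at 37 °C, then exposed to library compounds for 90 min at 37 °C. Detection reagent was added for 30–60 min at room temperature, and luminescence was read.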
D1 agonist – human D1 receptor agonism. P21728. HEK293 T-REx D1 cells, calcium flux, agonist mode. activation, % at 2 µM. 360,000 tested, 1% active; in the data active = activation above about 30%; note: 0% is about no effect
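Agonism was scored from calcium flux recorded over 180 s (1 read/s) after pintool compound addition, following a 10-cycle baseline. Cells were inducible force-coupled HEK293 TREx D1, plated overnight at 30 C and loaded with no-wash calcium dye.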
D1 antag – antagonists of human D1 dopamine receptor. P21728. HEK293 TREx D1 cells, calcium flux, dopamine EC80; hits give low values. activity change, negative = inhibition, % at 10 µM. 360,000 tested, 3.2% active. AID 504652; in the data active = activity change below about -30%; note: % is set by controls: 0 for no effect and ±100 for the full control effect
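Using tetracycline-induced force-coupled D1 Hek293 cells and a calcium dye, signals were followed for 180 s after compound, then for 180 s after EC80 dopamine, to detect inhibitors.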
DRD3 antagonist – D3 dopamine receptor (human) antagonism. P35462. D3R cells, DiscoveRx beta-arrestin luminescence, antagonist mode; hits give low values. max response, negative = inhibition, %. 360,000 tested, 2.5% active. AID 652054; in the data active = max response below about -50%; inconclusive = no clear call, values can overlap the other calls; note: % is set by controls: 0 for no effect and ±100 for the full control effect
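Cells expressing the human receptor were seeded at 1500 cells/well, incubated overnight at 37 degrees C in 5% CO2, then exposed to library compounds with dopamine controls for 90 minutes at 37 degrees C before luminescent detection.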
D1 PAM – enhances dopamine response at the human D1 receptor | P21728 | HEK293 TREx D1 cells, calcium flux, dopamine EC20 potentiation | potentiation, % at 10 µM | 360,000 tested, 0.036% active; in the data active = potentiation above about 30%; note: 0% is about no effect
* marks the source's active call; other numbers are inactive results. Only some compounds are listed: those with a hit (about 6% of all), similar ones and a draw of the others.

What do the screens show for `Cc1ccc(CN2C(=O)c3ccccc3S(=O)(=O)c3ccc(C(=O)OCC4CCCO4)cc32)cc1` (centres undefined)?
DRD3 agonist: -3.2; D1 agonist: 1.5; D1 antag: -6.8; D1 PAM: -4.4

How did CC(C)(CNC(=O)c1ccccc1NS(C)(=O)=O)N1CCCCC1 do in these assays?
DRD3 agonist: -20.6; D1 agonist: 1.3; D1 antag: -5.7; DRD3 antagonist: -58.1*; D1 PAM: -5.0

How did O=C(O)c1ccccc1N/N=C/C1=C(N2CCOCC2)C(=C\c2ccccc2)/CC1 do in these assays?
DRD3 agonist: -0.9; D1 agonist: 24.3; D1 antag: -30.4*; DRD3 antagonist: -5.9; D1 PAM: -4.5

What do the screens show for `COc1ccc(-c2nc3sc(CCNC(=O)c4cccc(C(F)(F)F)c4)c(C)n3n2)cc1`?
DRD3 agonist: 5.0; D1 agonist: -0.3; D1 PAM: -1.2

What do the screens show for `Cc1cccc(OCCNC(=O)c2cncc(Br)c2)c1`?
DRD3 agonist: 0.8; D1 agonist: 1.4; D1 antag: 3.0; DRD3 antagonist: 4.5; D1 PAM: -2.8

What do the screens show for `Cc1cc(C)nc(NS(=O)(=O)c2ccc(NC(=O)COc3ccccc3)cc2)n1`?
DRD3 agonist: 1.3; D1 agonist: 1.0; D1 antag: -17.5; DRD3 antagonist: 19.8; D1 PAM: -7.2

Results for Cc1ccc(NC(=O)Nc2ccccc2CC[N+](=O)[O-])cc1 ?
DRD3 agonist: 1.2; D1 agonist: 8.6; D1 antag: -32.4*; DRD3 antagonist: -22.6; D1 PAM: -6.8

What do the screens show for `Cc1ccc(OCC(=O)Nc2ccc3c(c2)nc(CCN2CCN(c4ccccn4)CC2)n3C)cc1`?
DRD3 agonist: 7.1; DRD3 antagonist: -3.4

Results for COc1ccc(-c2cc(C(=O)NCCN3CCOCC3)c3ccccc3n2)c(OC)c1 ?
DRD3 agonist: -23.3; D1 agonist: 0.3; D1 antag: 4.0; DRD3 antagonist: -54.5*; D1 PAM: -0.1

Results for O=C1CNC(=O)/C(=C\c2ccccc2)N1 ?
DRD3 agonist: 1.3; D1 agonist: 1.8; D1 antag: 4.4; DRD3 antagonist: 8.2; D1 PAM: -0.5

Results for CC(C)(CO)[C@@H](O)C(=O)NCCCC(=O)O ?
DRD3 agonist: 9.9

Results for COc1ccc(C(=O)NC2CC2)cc1OC1CCN(Cc2ccc(Cl)cc2)CC1 ?
DRD3 agonist: -9.0; D1 agonist: 5.6; D1 antag: -57.7*; DRD3 antagonist: -0.6; D1 PAM: -19.2

Results for O=C(O)[C@H](O)[C@@H](O)[C@H](O)[C@H](O)CO ?
DRD3 agonist: 1.3

What do the screens show for `COc1ccc(C2=C/C(=C\c3ccccc3OC(C)=O)C(=O)O2)cc1`?
DRD3 agonist: -8.7; D1 agonist: 53.7*; D1 antag: -10.0; DRD3 antagonist: -13.9; D1 PAM: 2.5

Results for Fc1ccc(Br)cc1C1C=C(c2cccnc2)Nc2ncnn21 (centres undefined) ?
DRD3 agonist: -0.4; D1 agonist: 2.1; D1 antag: 3.6; DRD3 antagonist: 3.7; D1 PAM: 5.2

How did CCN(Cc1ccccc1)Cc1cc(OC)cc(OC)c1 do in these assays?
DRD3 agonist: -50.8; D1 agonist: 0.2; D1 antag: 2.2; DRD3 antagonist: -55.8*; D1 PAM: -5.3

How did Cc1cccc(C(=O)Nc2ccccc2OCc2cc(=O)n3ccccc3n2)c1 do in these assays?
DRD3 agonist: 4.6; D1 agonist: -0.8; D1 antag: -3.0; D1 PAM: 0.5

How did CCOC(=O)C1(C)C=C(Nc2cccc(C(=O)O)c2)C(=O)N1c1ccccc1 (centres undefined) do in these assays?
DRD3 agonist: 1.3; D1 agonist: 0.6; D1 antag: -17.2; D1 PAM: -1.4

Results for COc1cc(/C=C/CN2CCC(Oc3ccc(C(=O)N4CCCC4)cc3)CC2)ccc1O ?
DRD3 agonist: -10.7; D1 agonist: 3.6; D1 antag: 4.5; DRD3 antagonist: -6.6; D1 PAM: -0.5

How did COc1ccc(Cl)cc1NC(=O)c1cc(C)nc2c1c(C)nn2-c1ccccc1 do in these assays?
DRD3 agonist: -17.2; D1 agonist: 3.8; D1 antag: -9.7; D1 PAM: -4.2

What do the screens show for `Cc1ccc(N(CCC#N)C(=O)COC(=O)c2ccccc2SCC(=O)N2CCCC2)cc1`?
DRD3 agonist: 3.6; D1 agonist: -0.4; D1 antag: 29.6; DRD3 antagonist: 8.8; D1 PAM: 0.0

What do the screens show for `CC1=C(/C=C/C(C)=C/C=C/C(C)=C\C(=O)O)C(C)(C)CCC1`?
DRD3 agonist: 0.2; DRD3 antagonist: 10.7

Results for C=CCN1CCN(C(=O)c2cc3c(s2)CCCC3)CC1 ?
DRD3 agonist: -25.9; D1 agonist: 1.2; D1 antag: -1.1; DRD3 antagonist: -58.3*; D1 PAM: 9.0

How did Cc1ccc(-c2nc(-c3cccs3)c(-c3cccs3)[nH]2)cc1 do in these assays?
DRD3 agonist: -1.0; D1 agonist: 4.2; D1 antag: -33.0*; D1 PAM: -3.1

What do the screens show for `Cc1cc(C)cc(NC(=O)Cn2cc3c(n2)CCCCC3)c1`?
D1 agonist: 51.1*; D1 antag: -1.2; D1 PAM: -0.2

Results for O=C(Cn1c(=O)nc(-c2ccccc2F)c2cc(Cl)ccc21)Nc1ccccc1C(F)(F)F ?
DRD3 agonist: 1.7; D1 agonist: 5.0; D1 antag: 16.1; D1 PAM: -0.3

How did CC(=O)O[C@@]12CO[C@@H]1C[C@H](O)[C@@]1(C)C(=O)[C@H](O)C3=C(C)[C@@H](OC(=O)[C@H](O)[C@@H](NC(=O)OC(C)(C)C)c4ccccc4)C[C@@](O)([C@@H](OC(=O)c4ccccc4)[C@H]21)C3(C)C do in these assays?
DRD3 agonist: -3.2

What do the screens show for `Cc1ccc(N2CCN(C(=O)NCc3noc4ccc(C)cc34)CC2)c(C)c1`?
DRD3 agonist: 3.5; D1 agonist: 2.5; D1 antag: -3.6; D1 PAM: -3.7

Results for O=C(NCc1ccccc1)C1CCCN1C(=O)Nc1ccccc1[N+](=O)[O-] (centres undefined) ?
DRD3 agonist: 0.1; D1 agonist: 0.7; D1 antag: -30.9*; DRD3 antagonist: 1.4; D1 PAM: 10.7

Results for Cc1ccc(-c2nc3n(n2)C(c2ccccc2Cl)C=C(c2ccc(Cl)cc2)N3)cc1 (centres undefined) ?
DRD3 agonist: -8.2; D1 agonist: -2.9; D1 antag: -3.4; D1 PAM: 0.1

What do the screens show for `COc1ccc(/C=C/C(=O)c2ccc(Cl)s2)cc1O`?
DRD3 agonist: -7.8; D1 agonist: 0.1; D1 antag: -9.4; DRD3 antagonist: -72.1*; D1 PAM: -5.3

Results for Cc1ccc(C)c(NC(=O)Cn2ncc3c([nH]c4ccccc43)c2=O)c1 ?
DRD3 agonist: 1.1; D1 agonist: 0.3; D1 antag: 4.6; D1 PAM: 1.9

Source: PubChem
